The list is not random: actives were taken first. Their share in the collection is about 4.6%.
GAA850 FXN act = increases GAA850 frataxin promoter reporter activity; activation, % at 6 µM; HEK293 lucGAA850 FXN promoter luciferase reporter, 24 h; percent of 10 µM SAHA response; 0.56% of 360,000 active;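 active = activation above the average of all compounds screened plus 3 SD, cutoff fixed separately per campaign, cut at about 7.5% in these data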;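 note: 0% = DMSO wells and 100% = 10 µM SAHA wells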
HSF1 activator = increases HSF-1 driven luciferase reporter signal. 1.7% of 300,000 active. activation, % at 9 µM. NIH3T3-HGL HSF-1 luciferase reporter, MG132, 8 h; 100% = twice DMSO control signal;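 active = mean replicate activation of at least 50% with a set share of replicates each reaching 50%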;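 note: 0% = median of the neutral control wells and 100% = twice that signal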
AHR act = activates the human aryl hydrocarbon receptor; P35869; AHR-responsive luciferase reporter cells, luminescence; activation, % at 5 µM; 2.5% of 320,000 active; AID 2796; in the data active = activation above about 47%;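 note: 0% = vehicle wells and 100% = reference agonist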
Target sequence (P35869 whole entry, looked up): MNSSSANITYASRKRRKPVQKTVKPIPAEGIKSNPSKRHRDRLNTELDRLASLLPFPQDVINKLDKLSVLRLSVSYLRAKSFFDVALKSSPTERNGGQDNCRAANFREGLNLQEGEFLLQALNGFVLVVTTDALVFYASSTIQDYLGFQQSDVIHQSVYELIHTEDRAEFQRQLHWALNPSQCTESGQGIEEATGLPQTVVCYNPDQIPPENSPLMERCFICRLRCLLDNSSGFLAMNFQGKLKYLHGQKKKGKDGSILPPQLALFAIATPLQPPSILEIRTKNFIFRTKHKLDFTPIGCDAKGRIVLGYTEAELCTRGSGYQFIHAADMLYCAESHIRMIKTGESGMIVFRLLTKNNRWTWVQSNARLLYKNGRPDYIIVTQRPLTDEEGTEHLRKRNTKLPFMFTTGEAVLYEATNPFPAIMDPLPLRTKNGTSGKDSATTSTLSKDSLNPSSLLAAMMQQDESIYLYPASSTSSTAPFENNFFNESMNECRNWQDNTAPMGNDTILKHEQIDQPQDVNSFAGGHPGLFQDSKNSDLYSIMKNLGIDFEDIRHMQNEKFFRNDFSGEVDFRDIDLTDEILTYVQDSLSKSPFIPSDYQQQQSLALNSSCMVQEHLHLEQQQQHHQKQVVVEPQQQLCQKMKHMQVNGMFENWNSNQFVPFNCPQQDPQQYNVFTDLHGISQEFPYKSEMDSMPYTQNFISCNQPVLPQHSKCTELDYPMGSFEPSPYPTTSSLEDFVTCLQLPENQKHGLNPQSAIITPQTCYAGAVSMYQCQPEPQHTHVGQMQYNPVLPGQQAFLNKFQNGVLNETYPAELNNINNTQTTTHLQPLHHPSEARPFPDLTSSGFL
HSF1 inh = HSF1 inhibition; 0.77% of 300,000 active; activity change, negative = inhibition, % at 7.5 µM (by protocol); NIH3T3-HGL HSE-luciferase, MG132-induced, luminescence 8 h; hits give low values;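 active = more than half of replicate wells show activity change below -50%, luminescence cut by over half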;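 note: luciferase reports HSF-1 transcriptional activity via heat shock element; 0% = median of DMSO wells and -100% = zero luminescence signal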
Active calls of the source: *; / = no result given.

SMILES | GAA850 FXN act | HSF1 activator | AHR act | HSF1 inh
Cc1cc(=O)n(C2CCS(=O)(=O)C2)[nH]1 (configuration not stated) | 1.5 | 16.1 | 4.7 | 0.4
COc1ccc(S(=O)(=O)Nc2ccc(S(=O)(=O)N3CCCC3)cc2)cc1 | -0.5 | 0.6 | -2.0 | -4.7
Cc1ncsc1CCC(=O)N1CCCC(Nc2ccc(F)c(F)c2)C1 (configuration not stated) | 0.5 | -20.0 | -2.4 | 0.0
COc1ccc(-c2noc(-c3ccc4c(c3)OCO4)n2)cc1 | 5.8 | 22.9 | 1.5 | 12.5
CCOc1ccccc1NC(=O)CCC(=O)Nc1ccccc1OCC | 1.1 | 17.3 | 13.8 | 3.5
Cc1ccccc1C(=O)Nc1ccccc1C(=O)N/N=C\c1ccco1 | -1.1 | 2.6 | 7.0 | 0.2
CCN1C(=O)[C@H]2[C@H]3CN=C(SCc4ccc(C)cc4)N3[C@@](CC)(C(=O)OC)[C@H]2C1=O | 4.4 | / | / | /
COc1ccc(C2=NN(c3ccccc3)C(c3ccc(OC)c(OC)c3)C2)cc1 (configuration not stated) | 6.0 | 70.5* | 3.2 | 38.7
CCc1ccc(NC(=O)CSc2nnc(Cn3c(=O)sc4ccccc43)n2C)cc1 | 0.2 | / | 78.0* | /
CSc1cc(-c2ccc(Cl)cc2)c(C(=O)NN)s1 | 1.8 | 5.9 | -0.9 | -5.7
CC(C(=O)NC1CCCCCC1)c1ccc([N+](=O)[O-])cc1 (configuration not stated) | 1.8 | 3.3 | -2.6 | -5.7
CCn1c(=O)cc(SCC(=O)N2CCN(C)CC2)c2ccccc21 | -1.3 | 63.2* | 4.1 | 32.6
Cc1[nH]c2ccccc2c1C1C(c2ccccc2)=NN=C(C(C)C)N1O (configuration not stated) | -0.6 | 17.1 | 25.8 | 0.0
CC(=O)c1cccc(Nc2cc(C)nc3c(C)cccc23)c1 | 1.1 | -24.7 | 50.0* | -9.6
CN1CCN(NC(=O)/C=C/c2ccc(Br)cc2)CC1 | 5.2 | 82.0* | 2.2 | 40.2
Cc1cccc(NC(=S)Nc2ccccn2)c1 | 3.3 | 58.5* | 58.1* | 30.0
COc1ccc(C2CC(c3cccs3)=NN2c2nc(-c3ccccc3)cs2)cc1OC (configuration not stated) | -1.2 | 92.8* | 12.6 | 62.1
CC1CCc2nc(NC(=O)CSc3nc4ccccc4o3)sc2C1 (configuration not stated) | -12.2 | -62.7 | 3.2 | -59.4*
COc1cc(Cl)c(C)cc1NC(=O)CSc1ccc(C)cc1 | -0.2 | 80.3* | 2.4 | 38.4
COc1ccc(-c2csc3nc(-c4ccccc4OC)oc(=O)c23)cc1 | -1.2 | 90.8* | -7.2 | 60.9
CCc1cccc2c(C(=S)N3CCCC3)c[nH]c12 | 1.6 | 10.2 | 16.0 | 2.7
CCCC(=O)N/C(N)=N/c1nc2ccccc2o1 | 3.4 | 45.2 | 1.0 | 29.0
Cc1c(N=Nc2ccc(O)cc2)c(=O)n(-c2ccccc2)n1C | 3.4 | 1.1 | 56.5* | 3.1
O=C(Nc1ccc2nc(-c3cccs3)[nH]c2c1)c1cccs1 | 2.6 | 21.3 | -12.9 | 21.8
COc1ccc(-n2cc(-c3ccc(Cl)cc3)[nH]c2=S)cc1 | 5.0 | 28.3 | 41.6 | 18.4
SMILES | GAA850 FXN act | HSF1 activator | AHR act | HSF1 inh
COc1ccccc1Nc1nc(N)nc(-c2oc3ccccc3c2C)n1 | 1.5 | 15.3 | 10.0 | -1.5
COCCNc1nc(-c2ccccc2)nc2ccccc12 | 0.0 | 0.9 | 9.8 | -3.5
CCn1c(=O)c([N+](=O)[O-])c(Cl)c2ccccc21 | -2.2 | 313.1* | -0.4 | 226.1
Cc1ccc(C(=O)O/N=C(\N)c2ccccc2)c(Cl)c1 | -9.0 | -83.2 | -3.4 | -81.4*
CCOC(=O)N1CCC(NC(=O)CN2C(=O)CSc3nc(C)cc(C)c32)CC1 | -1.8 | -77.7 | -1.2 | -70.9*
COc1ccccc1NC(=O)c1cc2ccccc2o1 | 5.1 | 47.5 | 74.0* | 19.5
Nc1c(C(=O)N/N=C/c2cccnc2)cnn1-c1ccccc1 | 1.1 | -1.6 | 50.9* | -1.1
O=C1c2ccccc2C(=O)N1CC(=O)N1c2ccccc2Sc2ccccc21 | -0.4 | -30.2 | 1.2 | -13.8
O=C(COC(=O)/C=C/c1ccc(C(F)(F)F)cc1)NC1CC1 | 1.1 | -57.8 | 1.0 | -56.3*
CCOCC(=O)N1CCc2ccccc21 | 1.2 | 29.5 | 16.9 | 7.2
NC(=O)c1ccc(NCCc2ccccc2)c([N+](=O)[O-])c1 | 1.9 | 11.8 | -1.4 | 2.0
COc1cccc(CNC(=O)c2nnn(CC(=O)Nc3cccc(C)c3)c2N)c1 | -2.5 | -8.8 | 0.8 | -0.6
Cc1cc(C(=O)COC(=O)c2ccccc2O)c(C)n1CC1CCCO1 (configuration not stated) | -13.5 | / | -0.7 | /
COC(=O)c1ccccc1NC(=O)COC(=O)/C=C/c1ccco1 | 0.9 | -10.7 | 1.2 | 3.2
NNC(=O)c1sc(-c2ccccc2)cc1N | 2.3 | -9.6 | 65.8* | 3.9
N#Cc1c(NC(=O)c2cc(C3CC3)on2)sc2c1CCC2 | -3.4 | -4.0 | 17.6 | -4.3
C/C(=N\NC1=NCCN1)c1ccc(N)c([N+](=O)[O-])c1 | 2.1 | -75.5 | 30.6 | -72.1*
COc1ccc(-c2csc(/C(C#N)=C(\O)CSc3nccn3C)n2)cc1OC | 1.7 | -90.8 | 0.8 | -87.7*
Cc1ccc(NC(=S)c2ccncc2)c(C)c1 | 1.9 | 39.0 | 1.7 | 15.6
Cc1ccccc1-c1noc(-c2ccc(O)cc2)n1 | 5.2 | 53.0* | 59.1* | 19.2
CC1(C)CC(=O)C2=C(C1)c1c(ccc3ccccc13)NC2c1ccco1 (configuration not stated) | -0.6 | 92.5* | 45.9 | 63.3
C[C@H](CO)N1C[C@H](C)[C@@H](CN(C)C)Oc2c(NC(=O)CCCCCC(=O)Nc3ccccc3N)cccc2C1=O | -0.2 | / | 1.8 | /
Cc1c(Cl)ccc2c1NC(=O)C21NC(CCC(N)=O)[C@H]2C(=O)N(c3ccc(Cl)cc3)C(=O)[C@H]21 (some centres not stated) | 2.1 | 56.5* | 18.1 | 18.5
CN(C)Cc1c(-c2ccc(Cl)cc2)nc2ccccn12 | 3.9 | 49.0 | 8.2 | 20.3
CCn1c2ccccc2c2cc(NC(=O)CCCN3C(=O)CCC3=O)ccc21 | -0.3 | -3.0 | 67.3* | -5.2
SMILES | GAA850 FXN act | HSF1 activator | AHR act | HSF1 inh
COc1ccc(-c2nc3ccccn3c2C=O)cc1 | 3.6 | 32.2 | 54.9* | 4.8
Cn1cccc1Cc1nnc(SCC(=O)NCc2ccccc2Cl)n1-c1ccc(F)cc1 | 1.8 | 11.7 | 2.1 | 5.5
CSc1ccc(S(=O)(=O)NCC(=O)OCC(=O)N(C)Cc2ccccc2)cc1[N+](=O)[O-] | -0.9 | -2.6 | -2.0 | -8.2
COc1cccc(NC(=O)CSc2c3c(nc4ccccc24)CCCC3)c1 | 3.1 | 62.0* | -0.3 | 50.7
CN(C)S(=O)(=O)c1ccc(C(=O)OCCCN=C2NS(=O)(=O)c3ccccc32)cc1 | 1.3 | -73.4 | 7.9 | -66.5*
CCn1c(-c2cc(Br)cc(OC)c2O)nc2cc(S(=O)(=O)N(C)C)ccc21 | -2.4 | 3.3 | 4.8 | -4.3
c1ccc(Oc2nnc(-c3cccs3)c3ccccc23)cc1 | 2.3 | -4.0 | 1.1 | 6.9
Cn1c(/C(C#N)=C(\O)c2cc(Cl)sc2Cl)nc2ccccc21 | 1.4 | -4.5 | 23.4 | -0.9
O=C1CCC(=O)N1c1ccc(-c2nc3ccccc3s2)cc1 | -0.6 | -72.0 | 9.3 | -71.8*
COc1ccc(NC(=O)C(=O)Nc2cccc3ccccc23)c(OC)c1 | -0.6 | 3.8 | -1.0 | 8.2
O=C1c2ccccc2C(=O)N1CCc1csc(-c2cccc(Cl)c2)n1 | -0.2 | -50.9 | -6.8 | -33.4
COc1cccc(C2Nc3ccccc3C(=O)N2c2ccc(F)cc2)c1O (configuration not stated) | 2.8 | 67.4* | -2.2 | 32.1
CC(=O)Oc1ccc(-c2cccc(C(=O)OCC(=O)N(C)c3ccccc3)c2)cc1 | -5.7 | 90.1* | -4.1 | 49.5
NS(=O)(=O)c1ccc(N/N=C/c2ccccc2C(=O)O)c([N+](=O)[O-])c1 | 1.9 | 60.5* | 26.2 | 23.3

Screening results (PubChem)
